Screening data (PubChem)
Jurkat NFkB inh = inhibitors of the PMA/ionomycin-induced NF-kB reporter in Jurkat cells; AID 435003; actives 0.53% (n = 330,000); PMA/ionomycin-induced NF-kB luciferase reporter, luminescence; inhibition, % at 4 µM; in the data active = inhibition above about 50%
Shn3 inh set2 = Schnurri-3 reporter inhibition in Clone20 osteoblasts. inhibition, % at 12.5 µM. Clone20 osteoblast Shn3 3'UTR firefly luciferase, 24 h. actives 0.52% (n = 360,000). AID 588674;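 active = mean inhibition of at least 75% with every replicate also reaching 75%; inconclusive = mean inhibition at least 75% but some replicate below; inactive = mean inhibition below 75%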
LMP1 NFkB inh = inhibitors of Epstein-Barr LMP1-induced NF-kappaB reporter; LMP1-induced NF-kappaB luciferase reporter cells, luminescence; inhibition, % at 12.5 µM; actives 0.69% (n = 350,000); in the data active = inhibition above about 41%; inconclusive = no clear call, values can overlap the other calls
Gli-Sufu block = antagonists of Gli-Sufu signaling; Sufu-KO-LIGHT fibroblasts, Gli luciferase reporter luminescence; actives 0.74% (n = 340,000); inhibition, % at 5 µM;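 active = inhibition above about 55%, limit read from the data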
TRPM1 prom inh = MITF TRPM1 promoter inhibition in SK-MEL-5 cells. SK-MEL-5 TRPM1 promoter luciferase, 24 h. inhibition, % at 12.5 µM. actives 0.83% (n = 330,000). AID 488899;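 active = mean inhibition across replicates of 60% or more, whatever share of single replicates reaches that level; inconclusive = some that reach 60%, reason not given; inactive = mean inhibition across replicates below 60%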
697 NFkB inh = inhibitors of the PMA/ionomycin-induced NF-kB reporter in 697 B cells | 697 B-cell NF-kB luciferase reporter, 16 h | inhibition, % at 4 µM | actives 0.33% (n = 330,000); in the data active = inhibition above about 35%
Numbers stand for hits; i = inactive; ? = inconclusive; nt = no result given. Rows were chosen to be rich in hits. Some 2.3% of all compounds tested hit in one or more screens of this group.

SMILES	Jurkat NFkB inh	Shn3 inh set2	LMP1 NFkB inh	Gli-Sufu block	TRPM1 prom inh	697 NFkB inh
CCCCCCCN1C(Nc2ccccc2)=NC[C@@H]1Cc1ccccc1	i	86	i	i	i	i
CCCc1c(C(=O)N/N=C(\C)c2ccccn2)nnn1-c1nonc1N	nt	89	?	nt	nt	nt
Cc1ccsc1S(=O)(=O)N1CCC(CO)(CC2CCCCO2)CC1 (configuration not stated)	i	i	i	i	i	i
COc1ccc(Cl)cc1NC(=O)CN(C)S(=O)(=O)c1cccs1	i	i	47	i	i	i
COCc1c(C(=O)Nc2cccc(S(=O)(=O)N3CCCCC3)c2)oc2ccccc12	i	85.6	i	i	i	i
CC(NC1=CC(=O)c2cccnc2C1=O)C(O)c1ccccc1 (configuration not stated)	nt	i	i	i	110.0	nt
CN(CC1CCCO1)S(=O)(=O)c1ccc(C(=O)Nc2nc(-c3ccccn3)cs2)cc1 (configuration not stated)	i	90.1	i	i	i	i
CCOC(=O)C1(Cc2ccc(Cl)cc2)CCN(C(C)Cc2ccc(O)c(OC)c2)CC1 (configuration not stated)	i	92	i	72	i	i
O=C(COC(=O)c1cccnc1Cl)NC1CCCCC1	i	i	i	i	i	i
COc1cccc(/C=N/Nc2nc(Nc3ccc([N+](=O)[O-])cc3)nc(N3CCCC3)n2)c1O	i	89	i	i	i	i
Cc1ccc(S(=O)(=O)N2c3ccccc3-c3c(ssc3=S)C2(C)C)cc1	i	i	58.4	i	i	i
CC(C)(C)n1nnnc1C(c1ccc(F)cc1)N(Cc1ccc(F)cc1)Cc1ccco1 (configuration not stated)	i	i	i	i	i	i
O=[N+]([O-])c1ccc(Nc2nc(N/N=C/c3cccc(F)c3)nc(N3CCCC3)n2)cc1	i	i	i	i	i	i
CCOc1ccc(C(=O)C(CCC(CN(C)C)C(=O)c2ccc(OCC)cc2)CN(C)C)cc1 (configuration not stated)	nt	98	67	i	103	nt
O=C1N[C@@H](Cc2c[nH]c3ccccc23)COC(=O)[C@@H](Cc2ccc(F)cc2)CC/C=C/C[C@@H]1CC(=O)N(CCO)Cc1ccccc1	i	i	i	i	i	i
Cc1ccnc(NC(=O)CCCNC(=O)c2ccc(Cl)cc2)c1	i	i	i	i	i	i
CC(NNC(=S)N1CCN(c2ccccn2)CC1)c1nccc2ccccc12 (configuration not stated)	nt	92.8	71.9	93.0	85.9	nt
OCC1(Cc2cccc(Cl)c2)CCCN(Cc2ccc3cc(F)ccc3n2)C1 (configuration not stated)	i	i	i	i	i	i
CC(C)(C)NC(=O)Cn1nnc(-c2ccc(Cl)cc2)n1	i	i	i	i	i	i
Cc1[nH]c(=O)[nH]c(=O)c1/C=N/NC(=O)CCNC(=O)OC(C)(C)C	i	i	i	i	i	i
O=C(COc1ccc(Cl)cc1Cl)OCC(=O)N1CCCc2ccccc21	i	i	i	i	i	i
O=C(Nc1cccc(S(=O)(=O)NC2=NCCC2)c1)C1CC(=O)N(c2ccc3c(c2)OCCO3)C1 (configuration not stated)	i	87.2	i	nt	i	i
O=C(NCCN1CCNC1=O)C1CCC(=O)N(CCc2ccc(Cl)cc2)C1 (configuration not stated)	i	i	i	i	i	i
Cc1ccn2c(=O)nc(SCC(=O)c3ccccc3)nc2c1	i	i	i	i	i	i
COC(=O)C1=C(C)N(Cc2ccccc2)C(=NCC(C)C)N[C@H]1c1cccc(C(F)(F)F)c1	i	i	i	i	96	i
